System: Vero E6 infected with SARS-CoV-2
Assay: inhibition of SARS-CoV-2 cytopathic effect; higher = more antiviral protection, active = above 15
Details: 48 h

Measured: inhibition of SARS-CoV-2 cytopathic effect

CCN(CC)C(=O)Nc1ccc(OCC(O)CNC(C)(C)C)c(C(C)=O)c1 (stereo not given) [celiprolol]
inactive: 1 nM -3.29% | 8.33 nM 0.91% | 100 nM -0.73% | 833.33 nM -0.15% | 10000 nM -0.87%

O=C(C=Cc1ccccc1)NC(NC(=S)Nc1ccc(Cl)cc1)C(Cl)(Cl)Cl (stereo not given)
inactive: 1 nM 0.51% | 8.33 nM 0.81% | 100 nM -4.17% | 833.33 nM -1.91% | 10000 nM -5.67%

O=C(NCc1ccc(Oc2ccccc2)cc1)c1nc(-c2cc(Br)c(O)c(Br)c2)no1
inactive: 1 nM -1.01% | 8.33 nM -0.54% | 100 nM 0% | 833.33 nM 0.07% | 10000 nM 0.36%

C[C@]12CC[C@H](O)CC1=CC[C@@H]1[C@@H]2CC[C@]2(C)C(c3cccnc3)=CC[C@@H]12 [Abiraterone (CB-7598)]
inactive: 1 nM 2.77% | 8.33 nM 5.09% | 100 nM 3.28% | 833.33 nM 2.56% | 10000 nM 1.88%

CC(C)Cn1cnc2c(N)nc3ccccc3c21 [imiquimod]
inactive: 1 nM 1.22% | 8.33 nM 1.42% | 100 nM -0.63% | 833.33 nM 2.38% | 10000 nM 0.63%

Nc1ncc2c(n1)CC(c1ccco1)CC2=O (stereo not given)
inactive: 1 nM 2.9% | 8.33 nM 3.51% | 100 nM 2.68% | 833.33 nM 4.74% | 10000 nM 3.17%

CC1(C)CCC[C@]2(C)[C@H]3CC(=O)O[C@]3(C)CC[C@@H]12 [Sclareolide (Norambreinolide)]
inactive: 1 nM -2.36% | 8.33 nM 3.53% | 100 nM 6.06% | 833.33 nM 2.01% | 10000 nM 1.5%

C=CC(=O)Nc1cc(Nc2nccc(-c3c[nH]c4ccccc34)n2)c(OC)cc1N(C)CCN(C)C
inactive: 1 nM -3.07% | 8.33 nM -6.83% | 100 nM -10.5% | 833.33 nM -13.9% | 10000 nM -12.3%

CNCC[C@@H](Oc1ccccc1C)c1ccccc1 [atomoxetine]
inactive: 1 nM 1.13% | 8.33 nM 1.43% | 100 nM 3.37% | 833.33 nM 2.34% | 10000 nM -2.83%

Cc1cc(C)c2c(c1)[C@@H](N(Cc1cc(C(F)(F)F)cc(C(F)(F)F)c1)c1nnn(C)n1)CCCN2C[C@H]1CC[C@H](C(=O)O)CC1 [evacetrapib]
inactive: 1 nM 2.13% | 8.33 nM -0.17% | 100 nM -3.28% | 833.33 nM -0.14% | 10000 nM 3.85%

COc1cccc(CCc2ccccc2OCC(CN(C)C)OC(=O)CCC(=O)O)c1 (stereo not given) [sarpogrelate]
inactive: 1 nM -0.45% | 8.33 nM -1.71% | 100 nM -2.81% | 833.33 nM -0.22% | 10000 nM -1.72%

CCN(CC)CCNC(=O)c1ccc(N)cc1 [procainamide]
inactive: 1 nM -2.56% | 8.33 nM 0.24% | 100 nM -0.04% | 833.33 nM -1.26% | 10000 nM 0.87%

Cc1ccccc1N(C)C(=O)c1ccc([S+]([O-])c2nccs2)c([N+](=O)[O-])c1 (stereo not given)
inactive: 1 nM -0.08% | 8.33 nM -0.71% | 100 nM 1.56% | 10000 nM 12.2%
active: 833.33 nM 16.5%

CCCCc1ccc(C(N)=O)nc1 [bupicomide]
inactive: 1 nM 2.98% | 8.33 nM 0.4% | 100 nM -0.52% | 833.33 nM -0.04% | 10000 nM 3.08%

CCc1cc(O)c(Oc2ccc(C(N)=O)cc2F)cc1F
inactive: 1 nM 0.22% | 8.33 nM -0.22% | 100 nM 0.21% | 833.33 nM -0.53% | 10000 nM -0.97%

CCOC(=O)c1c(CSc2ccccc2)n(C)c2cc(Br)c(O)c(CN(C)C)c12 [arbidol]
inactive: 1 nM -1.24% | 8.33 nM 3.62% | 100 nM 2.92% | 833.33 nM 4.8% | 10000 nM 3.91%

O=C(Nc1ncc(SCCN2CCCC2)s1)[C@]1(c2ccc(S(=O)(=O)C3CC3)cc2)C[C@H]1C1CCCCC1
inactive: 1 nM 1.58% | 8.33 nM -0.96% | 100 nM -2.63% | 833.33 nM -2.76% | 10000 nM -5.6%

Cc1[nH]c2ccc(O)cc2c1CCN [2-methyl-5-hydroxytryptamine]
inactive: 1 nM -3.47% | 8.33 nM -2.58% | 100 nM -4.33% | 833.33 nM -12.8% | 10000 nM -2.37%

CN1C(=O)N(c2cc(Cl)cc(Cl)c2)C(=O)[C@@]1(C)Cc1ccc(Br)cc1
inactive: 1 nM -0.07% | 8.33 nM -0.29% | 100 nM -0.15% | 833.33 nM -1.61% | 10000 nM -5.8%

NS(=O)(=O)c1nn2cc(-c3ccccc3)nc2s1
inactive: 1 nM 8.11% | 8.33 nM 1.76% | 100 nM 0.85% | 833.33 nM 0.07% | 10000 nM 0.7%

O=C(c1cccc(Cl)c1F)N1CCN(Cc2cccc(Nc3nccs3)n2)CC1
inactive: 1 nM -0.75% | 8.33 nM -9.29% | 100 nM 0.91% | 833.33 nM -4.51% | 10000 nM -1.08%

O=C1c2ccccc2-c2c(NCCc3ccccc3)c(=O)[nH]c3cccc1c23
inactive: 1 nM -0.39% | 8.33 nM 1.98% | 100 nM 0.01% | 833.33 nM 2.52% | 10000 nM 1.12%

CCOC(=O)NNc1nncc2ccccc12 [todralazine]
inactive: 1 nM 2.18% | 8.33 nM 1.04% | 100 nM 0.33% | 833.33 nM 0.99% | 10000 nM -0.55%

O=C(NCCCN1CCOCC1)c1cnn2c(-c3ccccc3)cc(-c3ccccc3)nc12 [reversan]
inactive: 1 nM 12.1% | 8.33 nM 0.65% | 100 nM 1.42% | 833.33 nM 0.17% | 10000 nM -6.41%

CO/N=C(\C(=O)N[C@@H]1C(=O)N2C(C(=O)O)=C(COC(N)=O)CS[C@H]12)c1ccco1
inactive: 1 nM -0.51% | 8.33 nM 1.54% | 100 nM 0.59% | 833.33 nM 0.24% | 10000 nM -0.24%

Nc1ccccc1NC(=O)c1ccc(CNc2nccc(-c3cccnc3)n2)cc1 [mocetinostat]
inactive: 1 nM 0.57% | 8.33 nM -0.45% | 100 nM -0.53% | 833.33 nM 1.7% | 10000 nM -0.45%

CN(C)c1cccc(-c2c3c(=O)n(-c4ccccc4Cl)[nH]c3cc(=O)n2C)c1
inactive: 1 nM -1.01% | 8.33 nM 2.2% | 100 nM 0.39% | 833.33 nM -1.67% | 10000 nM 9.86%

C[C@H]1CC[C@H](n2c3cnccc3c3cnc(Nc4ccc5c(n4)CCN(C(=O)CO)C5)nc32)CC1
inactive: 1 nM -2.38% | 8.33 nM -0.1% | 100 nM -1.1% | 833.33 nM -0.44% | 10000 nM -5.03%

CCc1ccc(Cc2ccc3c(c2)[C@]2(OC3)O[C@H](CO)[C@@H](O)[C@H](O)[C@H]2O)cc1 [tofogliflozin]
inactive: 1 nM -0.25% | 8.33 nM 0.93% | 100 nM 0.26% | 833.33 nM 1.52% | 10000 nM -0.4%

CC(C)(C)NCC(O)CSc1nc(-c2ccc(C(N)=O)s2)cs1 (stereo not given) [arotinolol]
inactive: 1 nM -12.3% | 8.33 nM -9.63% | 100 nM -11% | 833.33 nM -9.7% | 10000 nM -6.09%

CCC(CC)O[C@@H]1C=C(C(=O)O)C[C@H](N)[C@H]1NC(C)=O [oseltamivir-carboxylate]
inactive: 1 nM -1.71% | 8.33 nM 0.87% | 100 nM 0.49% | 833.33 nM 1.32% | 10000 nM -0.82%

c1ccc(-c2n[nH]cc2-c2ccnc3ccccc23)nc1
inactive: 1 nM 1.81% | 8.33 nM -0.93% | 100 nM -2.43% | 833.33 nM -2.05% | 10000 nM -1.69%

CN1C(=O)C[C@@H](C(=O)N[C@@H](Cc2c[nH]cn2)C(=O)N2CCC[C@H]2C(N)=O)NC1=O [taltirelin]
inactive: 1 nM 1.73% | 8.33 nM 3.69% | 100 nM 3% | 833.33 nM 3.21% | 10000 nM 4.65%

COc1ccc(C(=O)NCc2ccc(OCCN(C)C)cc2)cc1OC [itopride]
inactive: 1 nM 0.25% | 8.33 nM -0.19% | 100 nM 1.77% | 833.33 nM -0.42% | 10000 nM 0.72%

CC(=O)CC/C=C(\C)CC/C=C(\C)CC/C=C(\C)CCC=C(C)C [teprenone]
inactive: 1 nM -0.07% | 8.33 nM 1.34% | 100 nM -1.34% | 833.33 nM 1.98% | 10000 nM 0.16%

CC1=CC(=C(c2ccc(N)cc2)c2ccc(N)cc2)C=CC1=N [basic-fuchsin]
inactive: 1 nM 0.76% | 8.33 nM 0.35% | 100 nM 1.45% | 833.33 nM -0.79% | 10000 nM -17.1%

O=c1cc[nH]c(=O)[nH]1 [uracil]
inactive: 1 nM -0.48% | 8.33 nM 2.2% | 100 nM 2.09% | 833.33 nM 1.66% | 10000 nM -2.12%

N[C@H]1C(O)O[C@H](CO)[C@@H](O)[C@@H]1O (mixture of isomers) [glucosamine]
inactive: 1 nM 3.44% | 8.33 nM 0.07% | 100 nM 2.73% | 833.33 nM 0.81% | 10000 nM 1.42%

CC(=O)C(=Cc1cc(O)c(O)c([N+](=O)[O-])c1)C(C)=O [nitecapone]
inactive: 1 nM -1.48% | 8.33 nM 2.97% | 100 nM 1.47% | 833.33 nM -1.89% | 10000 nM -6.91%

CCN(Cc1ccc(Cl)nc1)/C(=C/[N+](=O)[O-])NC [nitenpyram]
inactive: 1 nM 0.79% | 8.33 nM -0.17% | 100 nM -0.29% | 833.33 nM -1.84% | 10000 nM 1.08%

Source: the supplement of paper PMC13380429
